According to PubChem BioAssay AID1159580 (chemical genetic matrix, 2015):
Several values for one entry are separate records, joined by “and”; a condition that tells them apart may be missing. Equal entries are not always repeated. Hit rate of the full screen: of about 5,500 compounds, about 2,000 (36%) were called active. Roughly 18% stayed inconclusive and do not appear here. Cut-off read from the data, not from the text of the source: active = normalized growth mostly below about 0.91 (no sharp cut-off); inconclusive = no clear call, values can overlap the other calls; inactive = mostly above about 0.92. The list shows a part of the results.

Assay: chemical genetic growth profiling, strain panel (AID 1159580);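 note: tested at 20 µM; growth read once vehicle control cultures reached saturation at 30 °C; 1 = growth at the plate median or of vehicle wells; lower values mean less growth of the strain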
Details: S. cerevisiae deletion strains, growth OD

Measured: normalized growth

O=c1cc[nH]c(=S)[nH]1
inactive: locus YAL013W, strain DEP1, hits give low values 1.03 | locus YAL021C, strain ccr4, hits give low values 1.03 | locus YAL026C, strain drs2, hits give low values 0.987 | locus YAL030W, strain snc1, hits give low values 1 | locus YBL061C, strain skt5, hits give low values 1 | locus YBR009C, strain hhf1, hits give low values 0.964 | locus YBR021W, strain FUR4, hits give low values 1.02 | locus YBR023C, strain chs3, hits give low values 1.01 | locus YBR171W, strain sec66, hits give low values 1.01 | locus YBR229C, strain ROT2, hits give low values 1.01 | locus YBR231C, strain swc5, hits give low values 1.02 | locus YBR279W, strain paf1, hits give low values 0.997 | locus YCL011C, strain gbp2, hits give low values 0.997 | locus YCL016C, strain dcc1, hits give low values 1 | locus YCL029C, strain bik1, hits give low values 1.01 | locus YCL061C, strain MRC1, hits give low values 1.03 | locus YCL069W, strain vba3, hits give low values 1.01 | locus YCR088W, strain abp1, hits give low values 1.01 | locus YDL005C, strain med2, hits give low values 1.04 | locus YDL035C, strain GPR1, hits give low values 1.02 | locus YDL040C, strain nat1, hits give low values 1.01 | locus YDL074C, strain BRE1, hits give low values 1.03 | locus YDL101C, strain DUN1, hits give low values 1.03 | locus YDL134C, strain PPH21, hits give low values 1.02 | locus YDL185W, strain tfp1, hits give low values 1.01 | locus YDL192W, strain arf1, hits give low values 1.02 | locus YDR001C, strain nth1, hits give low values 1 | locus YDR069C, strain doa4, hits give low values 1.04 | locus YDR101C, strain arx1, hits give low values 1.01 | locus YDR137W, strain rgp1, hits give low values 1.04 | locus YDR150W, strain NUM1, hits give low values 1.01 | locus YDR159W, strain sac3, hits give low values 1.02 | locus YDR162C, strain NBP2, hits give low values 1.02 | locus YDR195W, strain ref2 1.03 | locus YDR297W, strain sur2, hits give low values 1.01 | locus YDR318W, strain mcm21, hits give low values 1.03 | locus YDR334W, strain swr1, hits give low values 1 | locus YDR335W, strain msn5, hits give low values 1.01 | locus YDR388W, hits give low values 1 | locus YDR392W, strain spt3, hits give low values 0.962 | locus YDR502C, strain sam2, hits give low values 1.03 | locus YEL003W, strain gim4, hits give low values 1 | locus YEL037C, strain rad23, hits give low values 0.991 | locus YEL061C, strain CIN8 (second series), hits give low values 1 | locus YEL061C, strain CIN8, hits give low values 1.01 | locus YER015W, strain faa2, hits give low values 1.01 | locus YER016W, strain bim1, hits give low values 1.01 | locus YER110C, hits give low values 1 | locus YER111C, strain swi4, hits give low values 1.01 | locus YER155C, strain BEM2 (second series), hits give low values 1.04 | locus YER155C, strain BEM2, hits give low values 1.01 | locus YER167W, strain BCK2, hits give low values 1.02 | locus YFR010W, strain ubp6, hits give low values 0.997 | locus YGL078C, strain dbp3, hits give low values 1.01 | locus YGL086W, strain mad1, hits give low values 1 | locus YGL167C, strain pmr1, hits give low values 1 | locus YGL173C, strain kem1, hits give low values 1.01 | locus YGL227W, strain vid30, hits give low values 1.01 | locus YGL240W, strain doc1, hits give low values 1.07 | locus YGL248W, strain PDE1, hits give low values 1.01 | locus YGL253W, strain hxk2, hits give low values 1.03 | locus YGR078C, strain PAC10, hits give low values 1.03 | locus YGR135W, strain pre9, hits give low values 1.02 | locus YGR229C, strain SMI1, hits give low values 1.03 | locus YGR252W, strain gcn5, hits give low values 1.09 | locus YHR013C, strain ard1, hits give low values 1.04 | locus YHR027C, strain rpn1, hits give low values 1 | locus YHR030C, strain SLT2, hits give low values 1.02 and 0.995 | locus YHR079C, strain IRE1 (second series), hits give low values 0.999 | locus YHR079C, strain IRE1, hits give low values 1.01 | locus YHR094C, strain hxt1, hits give low values 0.983 | locus YHR129C, strain ARP1, hits give low values 1.01 | locus YHR142W, strain chs7, hits give low values 0.987 | locus YHR200W, strain rpn10, hits give low values 1.02 | locus YIL066C, strain RNR3, hits give low values 1.03 | locus YIL073C, strain SPO22, hits give low values 1.03 | locus YIL125W, strain kgd1, hits give low values 1.01 | locus YIR030C, strain dcg1, hits give low values 1.01 | locus YJL092W, strain hpr5, hits give low values 1 | locus YJL095W, strain BCK1 (second series), hits give low values 1.01 | locus YJL095W, strain BCK1, hits give low values 1.04 and 1.01 | locus YJL115W, strain asf1, hits give low values 1.01 | locus YJL129C, strain trk1, hits give low values 1.01 | locus YJL134W, strain LCB3, hits give low values 1.01 | locus YJL154C, strain vps35, hits give low values 1.01 | locus YJL164C, strain tpk1, hits give low values 0.983 | locus YJL166W, strain qcr8, hits give low values 1.03 | locus YJL168C, strain set2, hits give low values 0.997 | locus YJL187C, strain SWE1 (second series), hits give low values 1.04 | locus YJL187C, strain SWE1, hits give low values 1.01 | locus YJR043C, strain POL32, hits give low values 1.02 | locus YJR066W, strain TOR1, hits give low values 0.917
